PubChem BioAssay AID651640 (Broad Institute, 2012)
The whole screen tested about 350,000 compounds, of which about 6,000 (1.7%) were called active. Not shown: some 5% with an inconclusive outcome. Many of the other results were omitted from the sample, so actives are more common in it than they were. Unmarked numbers belong to inactive results. Rule as the data show it: active = CPE inhibition above about 20% (passing the limit was not always enough); inconclusive = no clear call, values can overlap the other calls; tested in BHK-21 cells.

Experiment: protection of cells from dengue 2 killing – plate reader, single concentration, primary screen (AID 651640);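 also: 0% = median of neutral control wells and 100% = median of positive control wells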
Details: DENV2-infected cells, cytopathic effect rescue, at 9.99 µM, hits give high values

Row | SMILES | CPE inhibition
1 | Cc1ccc([C@H]2N[C@]3(CCCN(Cc4ccccc4)C3=O)[C@H]3C(=O)N(Cc4ccccc4)C(=O)[C@@H]23)cc1 | 12.7%
2 | COc1ccc(CN(C)C[C@@H]2Oc3ccc(NC(=O)Nc4cccc5ccccc45)cc3C(=O)N([C@H](C)CO)C[C@H]2C)cc1 | 1.24%
3 | COc1ccc2c3c([nH]c2c1)[C@@H](CO)N(C(=O)c1cccc(F)c1)CC31CN(C(C)=O)C1 | -11.3%
4 | C[C@@H]1CN([C@@H](C)CO)C(=O)Cc2cc(NC(=O)Cc3ccccc3)ccc2O[C@H]1CN(C)Cc1ccc(C(=O)O)cc1 | -5.69%
5 | C[C@@H]1CN([C@H](C)CO)S(=O)(=O)c2ccc(-c3ccc(C(=O)N(C)C)cc3)cc2O[C@@H]1CN(C)C(=O)Nc1ccccc1F | 2.86%
6 | O=C1O[C@@H](c2ccccc2)[C@@H](c2ccccc2)N2[C@@H](c3ccccc3OCCO)[C@]3(C(=O)Nc4ccccc43)[C@@H](C(=O)N3CCCCCCC3)[C@H]12 | 0.314%
7 | NC(=O)C1CCN(C(=O)COc2ccc3c4c(c(=O)oc3c2)CCC4)CC1 | 68.3% (active)
8 | CCNC(=O)[C@@H]1[C@@H](CO)[C@@H]2Cn3c(ccc(C4=CCCCC4)c3=O)[C@@H]2N1Cc1ccccc1F | 2.99%
9 | Cc1cccn2c(CNCC(C)Oc3cccnc3)c(C(=O)N3CCOCC3)nc12 (configuration not stated) | 5.69%
10 | C[C@@H]1CCCCO[C@H](CN(C)S(=O)(=O)c2ccc(Cl)cc2)[C@H](C)CN([C@@H](C)CO)C(=O)c2cc(NS(=O)(=O)c3cccs3)ccc2O1 | 63.8% (active)
11 | O=C([C@@H]1[C@@H](CO)[C@@H]2Cn3c(ccc(C4=CCCCC4)c3=O)[C@H]1N2Cc1nccs1)N1CCCCC1 | -3.86%
12 | COc1ccc(CCC(=O)N2CCN(S(=O)(=O)c3ccc(OC)cc3)CC2)cc1 | -8.26%
13 | COc1ccc(NC(=O)Nc2ccc3c(c2)C(=O)N([C@H](C)CO)C[C@@H](C)[C@H](CN(C)Cc2ccccc2)O3)cc1 | -6.1%
14 | COCC#Cc1cnc2c(c1)C(=O)N([C@@H](C)CO)C[C@@H](C)[C@H](CN(C)C(=O)C1CCOCC1)O2 | 4.93%
15 | Cc1cccn2c(CN(C)C3CCCc4ccccc43)c(C(=O)N3CCOCC3)nc12 (configuration not stated) | -1.26%
16 | CCCNC(=O)[C@H]1[C@H](CO)[C@H]2Cn3c(cccc3=O)[C@H]2N1Cc1ccccc1Cl | 140% (active)
17 | CC(=O)N1[C@H](CO)[C@@H](c2ccc(-c3ccccc3)cc2)[C@H]1CNC(=O)C1CC1 | -7.62%
18 | Cc1noc(C)c1NC(=O)Nc1ccc2c(c1)C(=O)N([C@H](C)CO)C[C@@H](C)[C@H](CN(C)S(=O)(=O)c1ccc(Cl)cc1)OCCCC[C@H](C)O2 | -4.55%
19 | C[C@H](O)C#Cc1ccc([C@@H]2[C@@H](CO)N3CCCCN(C(=O)c4ccc(F)cc4)C[C@H]23)cc1 | 4.05%
20 | CCOc1ccc(C(=O)Nc2ccc(S(=O)(=O)Nc3cc(C)on3)cc2)cc1 | 1.57%

Row | SMILES | CPE inhibition
21 | COc1ccccc1NC(=O)N1C[C@H]2[C@@H](c3ccccc31)[C@H](CO)N2Cc1ccc2c(c1)OCO2 | 55.6% (active)
22 | Cc1cnc(CN(C)C(=O)CC2C(=O)NCCN2Cc2cccc(F)c2F)[nH]1 (configuration not stated) | 20.8% (active)
23 | CCC(=O)N(C)C[C@@H]1Oc2cc(-c3ccc(OC)cc3)ccc2S(=O)(=O)N([C@@H](C)CO)C[C@H]1C | -4.79%
24 | CCC(=O)N1CCCCN2[C@H](CO)[C@@H](c3ccc(-c4cccnc4)cc3)[C@H]2C1 | -0.425%
25 | O=S(=O)(NCC[C@H]1CC[C@@H](NS(=O)(=O)c2ccccc2Cl)[C@@H](CO)O1)c1ccc(Cl)cc1 | -9.23%
26 | Cc1ccccc1CN(C)C[C@H]1OCc2cn(nn2)CCCC(=O)N([C@@H](C)CO)C[C@H]1C | -8.88%
27 | CO[C@@H]1CN(C)C(=O)c2cc(NC(=O)c3ccc4c(c3)OCO4)ccc2OC[C@H](C)N(CCC(F)(F)F)C[C@H]1C | 2.23%
28 | O=C(C[C@@H]1CC[C@@H]2[C@H](COC[C@@H](O)CN2S(=O)(=O)c2ccccc2)O1)NCC1CCCCC1 | -12.1%
29 | C[C@H]1COC(=O)[C@H](CC(=O)OC(C)(C)C)C/C=C\C[C@@H](CC(=O)N[C@H](CO)Cc2ccccc2)C(=O)N1 | 15.2%
30 | C[C@@H]1CN([C@H](C)CO)C(=O)c2cc(C3=CCCC3)cnc2O[C@H]1CN(C)C | 0.588%
31 | COc1ccc(N(CC(=O)N/N=C/c2cccs2)S(=O)(=O)c2ccc(OC)c(OC)c2)cc1 | 6.81%
32 | CCCNC(=O)N1CC2(C1)[C@H](c1ccccc1)[C@@H](CO)N2Cc1cccc(Cl)c1 | -0.258%
33 | N#C[C@H]1[C@@H](c2ccccc2C2=CCCC2)[C@H](CO)N1C(=O)c1cccc(F)c1 | 19.5%
34 | CO[C@@H](CN(C)C(=O)c1ccc2c(c1)OCO2)[C@@H](C)CN([C@H](C)CO)S(=O)(=O)c1ccccc1 | -3.46%
35 | CC(C)NC(=O)N(C)C[C@H]1OCCCC[C@H](C)Oc2ccc(NC(=O)CCC(F)(F)F)cc2C(=O)N([C@H](C)CO)C[C@H]1C | 7.36%
36 | Cc1noc(C)c1S(=O)(=O)Nc1ccc2c(c1)CC(=O)N([C@@H](C)CO)C[C@@H](C)[C@@H](CN(C)C(=O)Nc1ccc(C(F)(F)F)cc1)O2 | 46.5% (active)
37 | COc1ccccc1NC(=O)N[C@H]1C=C[C@@H](CC(=O)N[C@@H](C)c2ccccc2)O[C@@H]1CO | 20.2% (active)
38 | CO[C@H]1CN(C)C(=O)c2ccc(NC(C)=O)cc2OC[C@@H](C)N(C(=O)c2ccccn2)C[C@@H]1C | -11.8%
39 | C[C@@H]1CN([C@@H](C)CO)C(=O)c2cc(NC(=O)Nc3cccc4ccccc34)ccc2O[C@@H](C)CCCCO[C@@H]1CN(C)S(=O)(=O)c1ccc(Cl)cc1 | -12.5%
